# Compound activity as filed in PubChem.
# DAT uptake mod: human DAT dopamine uptake with cocaine, either direction. Q01959. LLC-PK1 hDAT cells, [14C]-dopamine uptake with cocaine IC80; actives deviate in either direction. B-score at 10 µM. 110,000 tested, 1.3% active. AID 449768;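 active = Z score or B-score, a plate-position-corrected score, falls beyond the plate's 99.7% confidence bounds, in either direction; inactive = both scores lie inside the 99.7% bounds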;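 note: scored against the spread of the other compound wells on the same plate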
# ROCK2 inh: ROCK2 (human) kinase inhibition | O75116 | purified ROCK2, Kinase-Glo ATP depletion luminescence | inhibition, % at 6 µM | 60,000 tested, 0.35% active | AID 604;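 active = inhibition above the screen-wide mean inhibition plus 3 SD, cut at about 18% in these data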;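 note: plate controls were DMSO wells for no effect and Y-27632 control wells after no-enzyme background subtraction for full effect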
# PKA inh: blocks human protein kinase A activity; P17612; PKA Kemptide phosphorylation, Kinase-Glo ATP luminescence; inhibition, % at 6 µM; 65,000 tested, 0.1% active; AID 524;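 active = inhibition above the screen-wide mean inhibition plus 3 SD, cut at about 21% in these data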
# D1 mod: D1 dopamine receptor (human) allosteric modulation. B-score at 10 µM. P21728. 58,000 tested, 5.9% active. HEK293 D1, CRE-luciferase, dopamine EC30 potentiation; actives deviate in either direction;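 active = luminescence count or its row- and column-corrected plate score outside the 99.7% band of the plate's sample wells, on either side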
# D1 PAM confirm: D1 receptor (human) allosteric modulation, confirmed; 2,200 tested, 88% active; luminescence at 10 µM; HEK293 D1 CRE-luciferase, dopamine EC30 potentiation; stronger effect = higher value; shares compounds with D1 mod;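 active = luminescence in either of two replicates above the same-plate mean plus 3 SD of the low-dose dopamine control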
# D1 ag no DA: activates D1 CRE-luciferase signal without dopamine present; shares compounds with D1 mod; HEK293 D1 CRE-luciferase, luminescence, no dopamine; stronger effect = higher value; luminescence at 10 µM; 1,900 tested, 0.8% active; in the data active = luminescence above about 3900
# Isoprot counter: alters isoproterenol CRE-luciferase response in HEK293 cells; shares compounds with D1 mod; HEK293 D1 CRE-luciferase, isoproterenol EC30 counter-screen; calls only at 10 µM; 2,200 tested, 63% active;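 active = luminescence in either replicate above plate mean of wells with a partly effective reference agonist dose plus 3 SD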;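 note: isoproterenol raises cAMP through native beta-adrenoceptor Gs so signal bypasses D1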
# An asterisk follows results filed as active; i = inactive; · = not tested or not shown; + = active, no number. Shown is part of a subset that was picked to be rich in hits.
SMILES,DAT uptake mod,ROCK2 inh,PKA inh,D1 mod,D1 PAM confirm,D1 ag no DA,Isoprot counter
O=C(O)[C@H]1CCCC[C@H]1C(=O)NCCc1ccccc1,1.1,·,·,·,·,·,·
CC(C)(C)S(=O)(=O)c1ccc(S(=O)(=O)C(C)(C)C)s1,-0.17,·,·,·,·,·,·
CCOc1cc(-c2c(C#N)c(N)nc3c2CCCC3C)ccc1O (stereo not given),2.4,6,8,5.5*,8596*,1588,+
CC(C)[C@H]1C=C(C(=O)O)O[C@@H](OCCCCO)C1,0.029,·,·,·,·,·,·
O=C(NCCCN1CCC(Cc2ccccc2)CC1)C1CC(=O)N(C2CCCCCC2)C1 (stereo not given),-1,·,·,·,·,·,·
CN(C)CCSc1nc(-c2ccccc2)nc2c1COC(C)(C)C2,3*,·,·,·,·,·,·
COc1ccc(C2/C=C\CN(C(=O)C3CCCC3)CC(=O)N2Cc2ccc(F)cc2)cc1 (stereo not given),0.44,·,·,·,·,·,·
COc1ccc(-c2nn(C)c(=O)c3ccccc23)cc1CNS(C)(=O)=O,-1.1,10,10,1.7,·,·,·
CNC(=O)c1[nH]cnc1C(=O)Nc1cccc(OC)c1,-0.42,6,2,4.5*,10128*,1656,+
O=C(NCc1cccnc1)c1cccc2c1C(=O)N(C1CCCCC1)C2,·,0,-3,21*,25588*,1508,+
CCCS(=O)(=O)c1c(S(=O)(=O)CCC)c2ccccn2c1C(=O)OC,-0.42,·,·,1.7,·,·,·
CC(=O)COc1ccc2c3c(c(=O)oc2c1)CCCC3,0.019,3,9,4.9*,9956*,1048,+
COc1ccc(-c2cc(-c3ccccc3)nc(N3CCCC3)n2)cc1OC,0.032,4,9,-8.7*,·,·,·
CC(=O)N1CCC(N(CCCOC(C)C)C(=O)Nc2ccc(Cl)cc2)CC1,-0.29,4,6,·,·,·,·
O=C(O)c1ccccc1SC1CC(=O)N(C2CCCCC2)C1=O (stereo not given),-1,2,5,3.9*,6536,1600,i
CCn1c(CCNC(=O)c2ccc(OC)c(OC)c2)nc2ccccc21,0.83,·,7,-4.9*,·,·,·
O=C(O)CP(=O)(c1ccccc1)c1ccccc1,0.014,4,10,-0.18,·,·,·
COc1nc(Nc2ccc(O)cc2)nc(OC(C(F)(F)F)C(F)(F)F)n1,-0.74,4,8,6.2*,13552*,·,+
COC(=O)C1=C(C)N(CCCC(=O)O)C(=O)NC1c1cccc(Cl)c1Cl (stereo not given),0.62,·,·,·,·,·,·
COc1ccc(OCC(O)Cn2c(Nc3cccc(C)c3)nc3c2c(=O)n(C)c(=O)n3C)cc1 (stereo not given),·,4,0,-0.17,·,·,·
Cc1cccc2c(SCC(=O)NCC3CCCO3)nc(-c3ccc(F)cc3)nc12 (stereo not given),0.38,·,·,·,·,·,·
Cc1cc(N2CCN(S(=O)(=O)c3ccc4c(c3)OCCO4)CC2)n2ncnc2n1,0.46,2,6,4.1*,6428*,1504,i
CC(C)(C)NC(NC(=O)Cc1ccccc1)C(Cl)(Cl)Cl (stereo not given),1.2,·,·,·,·,·,·
Cc1cc(C)c(C)c(OCC(=O)NCC2CCCO2)c1 (stereo not given),0.15,7,3,0.47,·,·,·
COc1ccc(CCNC(=O)CN2C(=O)c3ccccc3S2(=O)=O)cc1OC,-1.3,3,4,4.3*,7364*,1808,+
SMILES,DAT uptake mod,ROCK2 inh,PKA inh,D1 mod,D1 PAM confirm,D1 ag no DA,Isoprot counter
C=CCn1c(NC(=O)c2ccccc2)c(C#N)c2nc3ccccc3nc21,·,-5,-6,2.6,·,·,·
CCN1CCN(C(=O)c2nn(-c3ccc(C)cc3)c(=O)c3c2c2ccccc2n3C)CC1,-0.095,-3,2,4.8*,5812,·,i
CCCCN(C)C(=O)c1cn(CC)c2ccc(S(=O)(=O)N(C)C)cc2c1=O,-0.48,2,0,3*,5816,1512,i
CCC(CC)NC(=O)Cc1ccccc1OC,-0.33,·,·,·,·,·,·
CSc1nc(-c2ccco2)nn1S(=O)(=O)c1ccccc1,0.46,6,10,6.6*,19196*,1648,+
CCOc1cc(S(=O)(=O)N(CC)CC)ccc1Br,-0.36,3,1,12*,11820*,1708,+
Cc1ccc2c(c1)-c1cc(C)nn1C(c1ccc3c(c1)OCO3)N2 (stereo not given),·,0,-1,5.3*,12540*,1584,+
Cc1cccc(C)c1NC(=O)C(c1ccc(Cl)cc1Cl)N1CCCCC1 (stereo not given),-0.39,·,·,·,·,·,·
CCOC(=O)c1ccccc1NC(=O)COc1ccccc1,-1.2,2,4,13*,16280*,1552,+
C/C=C/CSc1nc2c(c(=O)[nH]c(=O)n2C)n1CCC,-1.3,4,10,14*,14660*,1456,+
O=C(c1ccc2nc3ccccc3c(=O)n2c1)N1CCN(Cc2ccc3c(c2)OCO3)CC1,0.94,·,·,·,·,·,·
Nc1nc2n(n1)C(c1cccc(Br)c1)CC(c1ccccc1)N2 (stereo not given),1.1,4,0,37*,18056*,1512,+
CCOC(=O)C[C@H]1c2ccccc2S(=O)(=O)N1Cc1cccc(C(F)(F)F)c1,-0.29,·,·,·,·,·,·
CCCCn1c(NC(C)=O)c(C#N)c2nc3ccccc3nc21,-0.37,1,4,3.8*,11192*,1596,i
CC(C)C(=O)N(Cc1ccccc1)c1ccccn1,0.96,·,·,·,·,·,·
Cc1cc(-c2ccco2)n(-c2ccccc2)n1,-0.84,4,9,5.9*,13928*,1688,+
CCCOC(=O)c1ccc(Nc2cc(C)nc3ncnn23)cc1,0.81,6,0,-1.7,·,·,·
C#CCNC(=O)C1=C[C@@H](c2ccc(Br)cc2)C[C@@H](OCCCCO)O1,0.0051,·,·,·,·,·,·
O=P(CCCCCCCCCP(=O)(c1ccccc1)c1ccccc1)(c1ccccc1)c1ccccc1,2.9*,·,·,·,·,·,·
O=C(NCc1ccco1)C1CCCN(S(=O)(=O)c2ccc(Cl)cc2)C1 (stereo not given),-1.1,·,·,·,·,·,·
Nc1nc2sc3c(c2c(=O)s1)CCCC3,-0.24,3,2,14*,13312*,1256,+
CCOc1cc(C2C(C(=O)OC)=C(C)N=C3SCCC(=O)N32)ccc1OC(C)=O (stereo not given),-1.2,-1,-5,5.1*,6516*,·,+
Cc1sc2nc(SCC(=O)N(C)C)[nH]c(=O)c2c1C,0.42,2,-1,0.5,·,·,·
O=c1nc2n(c3sc4c(c13)CCC4)Cc1ccccc1-2,·,·,8,0.81,·,·,·
CC(C(=O)NCc1ccco1)n1cc(C(=O)c2ccco2)c2ccccc21 (stereo not given),0.1,·,·,·,·,·,·
COc1ccc(-n2nc3ccccc3n2)cc1,0.31,8,6,3.2*,10504*,1592,i
CCN(CC)S(=O)(=O)c1ccc(S(=O)(=O)N(CC(=O)Nc2ccccc2)Cc2ccco2)cc1,-0.85,·,·,·,·,·,·
CCCc1[nH]nc2c1C(c1ccc(OC)cc1OC)C(C#N)=C(N)O2 (stereo not given),2,-1,7,7.7*,14308*,1416,+
